# According to PubChem BioAssay:
# Active and inactive are the calls of the source. Unless noted, no stated cut-off is given here; in the data, active means inhibition above about 80%; inactive means the rest.
# Legend:
# [1] = growth inhibition of BT084 medulloblastoma cells, cell-based, ICGC_MB145, cisplatin and BGB IC40 combos (AID 1671461); conditions: drug combinations, stronger effect = higher value;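 further: cells exposed to drugs for 96 hours; 0% = vehicle DMSO and 100% = high DMSO full killing control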
# [2] = growth inhibition of RCMB18 medulloblastoma cells, cell-based, cisplatin and BGB IC40 combos (AID 1671462); conditions: stronger effect = higher value;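 further: cells exposed to compound for four days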
# [3] = growth inhibition of CRL1545 osteosarcoma cells, cell-based, cisplatin and BGB IC20 combos (AID 1671464); conditions: stronger effect = higher value;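 further: cells exposed to compound for 96 hours before readout; 0% = vehicle DMSO and 100% = high DMSO killing control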
# [4] = hESC survival regulators, cell-based (AID 493140; call rule not given here;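 further: cells exposed to compounds for four days before counting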); conditions: human embryonic stem cell survival screen; stronger effect = higher value
# [5] = liver-stage malaria parasite growth inhibition, primary screen, cell-based, HepG2, luciferase luminescence, HepG2 viability (AID 624349; in the data active means parasite load remaining mostly below about 12%, no sharp cut-off; inactive means mostly above about 10%;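 further: 100% = mean of DMSO negative control wells on the same plate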); conditions: P. berghei liver stage in HepG2, luciferase luminescence, concentration not given here; parasite load remaining: stronger effect = lower value; viability: measured here: HepG2 viability without parasites
# [6] = sensitizers of A549 cells to miR-34 induction, primary screen, imaging, A549 dox-inducible miR-34, nuclei and caspase counts (AID 1347080;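 active means compounds whose cell count with miR-34 switched on is under 0.7 times the count with it off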); conditions: A549 miR-34 inducible, Hoechst nuclei count, 48 h
# [7] = survival rescue of mitochondrial mutant cells in low glucose, primary screen, MELAS cybrids, Rieske KO mouse fibroblasts, CellTiter-Glo (AID 1508586;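 active means mean z-score across replicates of 1.96 or higher in either the MELAS or the Rieske mutant cell line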;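 further: z relative to plate mean and SD of compound and empty wells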)
# [8] = LFS_MB_P medulloblastoma growth inhibition, cell-based, chromothripsis tumors, cisplatin or BGB combos (AID 1671449); conditions: LFS_MB_P medulloblastoma cells;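 further: cells exposed for 96 hours; 0% = vehicle DMSO and 100% = killing by high DMSO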
# [9] = HDN33 neuroblastoma growth inhibition, cell-based, chromothripsis tumors, cisplatin or BGB combos (AID 1671450); conditions: HDN33 neuroblastoma cells, stronger effect = higher value;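 further: cells exposed to compound for four days; 0% = vehicle DMSO and 100% = cell killing by high DMSO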
# [10] = ICB984 medulloblastoma cell growth inhibition, synergistic combos for chromothripsis tumors, cisplatin or BGB combos (AID 1671451; call rule not given here;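 further: cells exposed for 96 hours before readout; 0% = vehicle DMSO and 100% = killing by high DMSO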); conditions: ICB984 medulloblastoma cells, drug combinations, stronger effect = higher value
# [11] = LFS_MB_1R medulloblastoma cell growth inhibition, synergistic combos for chromothripsis tumors, cisplatin or BGB combos (AID 1671452); conditions: LFS_MB_1R medulloblastoma cells, stronger effect = higher value;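 further: cells exposed for 96 hours before readout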
# [12] = HTB85 osteosarcoma cell growth inhibition, synergistic combos for chromothripsis tumors, BGB or cisplatin IC20 combos (AID 1671453); conditions: HTB85 osteosarcoma cells, drug combinations, stronger effect = higher value;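 further: cells exposed for 96 hours before readout; 0% = vehicle DMSO and 100% = high DMSO killing control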
# [13] = CRL2098 osteosarcoma cell growth inhibition, synergistic combos for chromothripsis tumors, BGB or cisplatin IC20 combos (AID 1671454); conditions: CRL2098 osteosarcoma cells, drug combinations, stronger effect = higher value;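 further: cells exposed for 96 h before readout; 0% = vehicle DMSO and 100% = killing by high DMSO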
# [14] = HD-MB03 medulloblastoma cell growth inhibition, synergistic combos for chromothripsis tumors, BGB or cisplatin IC20 combos (AID 1671455; in the data active means inhibition above about 83%;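 further: 0% = vehicle DMSO and 100% = high DMSO as cytotoxic control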); conditions: HD-MB03 medulloblastoma cells, stronger effect = higher value
# [15] = UWB1.289 ovarian carcinoma cell growth inhibition, synergistic combos for chromothripsis tumors, BGB or cisplatin combos (AID 1671456); conditions: UWB1.289 ovarian carcinoma cells, stronger effect = higher value;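 further: cells exposed to compound for four days; 0% = vehicle DMSO and 100% = killing by high DMSO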
# [16] = LFS_MB_2R medulloblastoma cell growth inhibition, synergistic combos for chromothripsis tumors, cisplatin combos (AID 1671457); conditions: LFS_MB_2R medulloblastoma cells, stronger effect = higher value;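 further: cells exposed to compound for four days before readout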
# [17] = MDA-MB-436 breast carcinoma cell growth inhibition, synergistic combos for chromothripsis tumors, BGB or cisplatin combos (AID 1671458; call rule not given here;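 further: cells exposed for 96 hours; 0% = vehicle DMSO and 100% = killing by high DMSO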); conditions: MDA-MB-436 breast carcinoma growth inhibition, drug combinations, stronger effect = higher value
# [18] = UWB1.289_BRCA1 ovarian cancer growth, cell-based, BGB or cisplatin combinations (AID 1671459); conditions: UWB1.289 BRCA1 ovarian carcinoma, drug combinations, stronger effect = higher value
# [19] = human astrocyte viability loss, single and combined drugs, cytotoxicity control for chromothriptic childhood tumor combination screen, cell-based, BGB or cisplatin IC20 combos (AID 1671460); conditions: Human astrocytes, drug combinations, stronger effect = higher value;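 further: cells exposed to compounds for 96 hours before viability readout; 0% = vehicle and 100% = killing control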
# [20] = cisplatin combination, at 0.5 µM
# [21] = measured here: BGB IC40 combination 0.05 uM, at 0.05 µM
# [22] = measured here: BGB IC40 combination, at 0.05 µM
# [23] = measured here: combination with cisplatin, at 0.5 µM
# [24] = measured here: with BGB IC20 combination, at 0.5 µM
# [25] = measured here: with cisplatin IC20 combination, at 0.5 µM
# [26] = stronger effect = lower value, cell number ratio, induced over uninduced
# [27] = measured here: relative caspase fold change +Dox/-Dox
# [28] = measured here: total cells with miR-34 induction, stronger effect = lower value
# [29] = measured here: total cells without miR-34 induction
# [30] = MELAS cybrid survival, CellTiter-Glo 48 h, stronger effect = higher value
# [31] = Rieske KO mouse fibroblast survival, CellTiter-Glo 72 h
# [32] = measured here: combination with BGB IC40, at 0.05 µM
# [33] = measured here: combination with cisplatin, at 5 µM
smiles,measurement,setting,value
Nc1ncn(C2OC(CO)C(O)C2O)c(=O)n1 (configuration not stated),inhibition,[1]; [20],-8.96%
same,inhibition,"[1]; cisplatin combination, at 5 µM",53.9%
same,inhibition,[1]; [21],30.7%
same,inhibition,"[1]; single agent, at 5 µM",8.5%
same,inhibition,[2]; at 0.5 µM,6.45% (inactive)
same,inhibition,"[2]; cisplatin combo, at 5 µM",53.3%
same,inhibition,[2]; [22],-6.06%
same,inhibition,[2]; [23],6.83%
same,inhibition,"[2]; single agent, at 5 µM",41.5%
same,inhibition,[3]; at 0.5 µM,0.69% (inactive)
same,inhibition,[3]; [24],16.1%
same,inhibition,[3]; [25],-8.76%
same,inhibition,"[3]; single agent, at 0.05 µM",-10.6%
same,inhibition,"[3]; single agent, at 5 µM",9.69%
C[C@@H]1C[C@H]2[C@@H]3C[C@H](F)C4=CC(=O)C=C[C@]4(C)[C@@]3(Cl)[C@@H](O)C[C@]2(C)[C@H]1C(=O)COC(=O)C(C)(C)C,survival,[4],4.25 (inactive)
same,parasite load remaining,[5],85.6% (inactive)
same,viability,[5],86.4%
same,fold change,[6]; [26],0.917 (inactive)
same,fold change,[6]; [27],0.704
same,cell count,[6]; [28],6960
same,cell count,[6]; [29],7580
same,z-score,[7]; [30],-0.991 (inactive)
same,z-score,[7]; [31],-0.15
Cc1cc(C)c(Nc2ccnc(Nc3ccc(C#N)cc3)n2)c(C)c1,fold change,[6]; [26],0.923 (inactive)
same,fold change,[6]; [27],0.624
same,cell count,[6]; [28],2390
same,cell count,[6]; [29],2590
same,z-score,[7]; [30],0.0317 (inactive)
same,z-score,[7]; [31],0.105
same,inhibition,"[8]; at 0.5 µM, stronger effect = higher value",-1.98% (inactive)
same,inhibition,"[8]; measured here: combination with BGB IC20, at 0.005 µM",-30.5%
same,inhibition,"[8]; measured here: combination with BGB IC40, at 0.005 µM",-59.6%
same,inhibition,[8]; [32],-34.5%
same,inhibition,"[8]; measured here: combination with cisplatin, at 0.5 µM, stronger effect = higher value",-3.17%
same,inhibition,"[8]; measured here: combination with cisplatin, at 5 µM, stronger effect = higher value",-40.8%
same,inhibition,"[9]; BGB combo, at 5 µM",15.1%
same,inhibition,[9]; at 0.5 µM,0.3% (inactive)
same,inhibition,"[9]; cisplatin combo, at 5 µM",3.99%
same,inhibition,[9]; [24],-2.53%
same,inhibition,[9]; [25],7.83%
same,inhibition,"[9]; single agent, at 5 µM",42.2%
same,inhibition,"[10]; BGB IC20 combo, at 0.005 µM",-14.3%
same,inhibition,"[10]; BGB IC40 combo, at 0.005 µM",-27.4%
same,inhibition,"[10]; BGB IC40 combo, at 0.05 µM",-8.56%
same,inhibition,[10]; at 0.5 µM,-22.9% (inactive)
same,inhibition,"[10]; cisplatin combo, at 0.05 µM",-14.1%
same,inhibition,"[10]; cisplatin combo, at 0.5 µM",-41.4%
same,inhibition,"[10]; cisplatin combo, at 5 µM",-46.6%
same,inhibition,"[10]; measured here: 5 uM single agent, at 5 µM",-22%
same,inhibition,[11]; at 0.5 µM,-25.5% (inactive)
same,inhibition,[11]; [32],-43.1%
same,inhibition,[11]; [23],-56.3%
same,inhibition,[11]; [33],-12.2%
same,inhibition,[12]; at 0.5 µM,-1.97% (inactive)
same,inhibition,"[12]; measured here: with BGB IC20, at 0.5 µM",4.79%
same,inhibition,"[12]; measured here: with BGB IC20, at 5 µM",40.8%
same,inhibition,"[12]; measured here: with cisplatin IC20, at 0.5 µM",-20.5%
same,inhibition,"[12]; measured here: with cisplatin IC20, at 5 µM",9.74%
same,inhibition,"[12]; single agent, at 5 µM",50.9%
same,inhibition,[13]; at 0.5 µM,-8.33% (inactive)
same,inhibition,"[13]; measured here: combination with BGB at IC20, at 0.5 µM",-39%
same,inhibition,"[13]; measured here: combination with cisplatin at IC20, at 0.5 µM",10.4%
same,inhibition,[14]; at 0.5 µM,-17.9% (inactive)
same,inhibition,"[14]; measured here: combo with BGB at IC20, at 0.5 µM",-21.5%
same,inhibition,"[14]; measured here: combo with cisplatin at IC20, at 0.5 µM",-28.7%
same,inhibition,[15]; at 0.5 µM,-2.26% (inactive)
same,inhibition,"[15]; measured here: inhibition with BGB combination, at 0.05 µM",-10.8%
same,inhibition,"[15]; measured here: inhibition with cisplatin combination, at 0.05 µM",-7.91%
same,inhibition,[16]; at 0.5 µM,-18.5% (inactive)
same,inhibition,[16]; [23],-29.8%
same,inhibition,[16]; [33],-25.8%
same,inhibition,[17]; at 0.5 µM,-14.9% (inactive)
same,inhibition,"[17]; measured here: BGB combination, at 0.5 µM",-9.41%
same,inhibition,"[17]; measured here: BGB combination, at 5 µM",25.9%
same,inhibition,"[17]; measured here: cisplatin combination, at 0.5 µM",-36.7%
same,inhibition,"[17]; measured here: cisplatin combination, at 5 µM",45.4%
same,inhibition,"[18]; BGB combination, concentration series, at 5 µM",69.3%
same,inhibition,[18]; at 0.5 µM,-2.68% (inactive)
same,inhibition,"[18]; cisplatin combination, concentration series, at 5 µM",45%
same,inhibition,[19]; at 0.5 µM,11.9% (inactive)
same,inhibition,"[19]; measured here: combo with BGB IC20, at 0.5 µM",11.7%
same,inhibition,"[19]; measured here: combo with cisplatin IC20, at 0.5 µM",9.36%
same,inhibition,[1]; at 0.5 µM,8.57% (inactive)
same,inhibition,[1]; [20],-23.4%
same,inhibition,"[1]; cisplatin combination, at 5 µM",-181%
same,inhibition,[1]; [21],-32.7%
same,inhibition,"[1]; single agent, at 5 µM",2.56%
same,inhibition,[2]; at 0.5 µM,-10.9% (inactive)
same,inhibition,"[2]; cisplatin combo, at 5 µM",-30.4%
same,inhibition,[2]; [22],-21.8%
same,inhibition,[2]; [23],-16.3%
same,inhibition,"[2]; single agent, at 5 µM",17.4%
same,inhibition,[3]; at 0.5 µM,11.1% (inactive)
same,inhibition,[3]; [24],-10.9%
same,inhibition,[3]; [25],20.9%
same,inhibition,"[3]; single agent, at 0.05 µM",-17.9%
same,inhibition,"[3]; single agent, at 5 µM",56.2%
